Screens as filed in PubChem.
aSyn 5UTR act – Activators via SNCA 5'UTR binding, MLPCN | alpha-synuclein 5'UTR reporter, activators screen | activity score, % (tested at 7.5 µM), hits read low | 300,000 tested, 7.1% active | AID 1814; in the data active = activity score below about -60%
Starred values were filed as active, the others as inactive. Only a sample is shown.

SMILES	aSyn 5UTR act
Cc1nc(N2CCN(C(=O)c3ccco3)CC2)c2oc3ccccc3c2n1	-89*
O=c1c2ccccc2nc(N/N=C/c2c(O)ccc3ccccc23)n1O	82
c1ccc(NC2=Nc3ccccc3CC2)cc1	-179*
C/C(NC(=O)c1cccc(F)c1)=C1/C(=O)C[C@@H]2[C@H]1C2(C)C	-183*
COc1ccc(S(=O)(=O)Nc2ccc(O)c3ccccc23)cc1	-68*
Cc1cccc(/C=N/NC(=O)c2c(-c3ccccc3)noc2C)c1O	62
CCOc1ccc(-c2cc(C(=O)NN)[nH]n2)cc1	-69*
COc1ccc(-n2ncc3c(SCC(=O)N4CCN(c5ccccc5OC)CC4)ncnc32)cc1	-74*
Cc1cc(NC(=O)C(Cl)c2ccccc2)no1 (configuration not stated)	-74*
COc1cc(C(F)(F)F)ccc1C(=O)NCCc1ccco1	-163*
CCOC(=O)c1sc(=NC(=O)c2ccc(OC)c(OC)c2)n(C)c1C	-69*
CC(=O)c1sc(N/N=C\c2ccc(Br)cc2)nc1C	-79*
O=C(COc1ccccc1)Nc1nccs1	-100*
CCC(=O)N1N=C(c2ccc(NS(C)(=O)=O)cc2)CC1c1ccc(N(C)C)cc1 (configuration not stated)	-102*
COc1ccc(-c2csc(NCc3ccco3)n2)cc1C	-195*
COc1ccccc1NC(=O)Nc1ccc2c(c1)CCC2	-126*
COc1ccc2[nH]c(C(=O)Nc3ccc(C)c(F)c3)cc2c1	-115*
COc1ccc2nc(Nc3ccc4c(c3)OCO4)sc2c1	-160*
C=CC(=O)N=c1sc2ccccc2n1-c1ccccc1	70
O=C(/C=C/c1ccco1)Oc1cc(Br)cc(/C=N/NC(=O)c2ccccc2O)c1	96
CCCc1cc(N2CCOCC2)n2ncc(-c3ccccc3)c2n1	-67*
CCc1cc(C(=O)Nc2ccccc2)cs1	-134*
Cc1ccccc1C(=O)Nc1ccc(Br)c(C)n1	-113*
O=[N+]([O-])c1ccc(N/N=C2\CC3CC=CC23)cc1 (configuration not stated)	-100*
COc1ccc(NC(=O)c2ccc(C)o2)c([N+](=O)[O-])c1	-102*
SMILES	aSyn 5UTR act
C/C(CC(C)(C)C1CCCCC1)=N\NC(N)=S	-76*
CC(=O)c1ccc(NC(=O)CN(c2c(C)cccc2C)S(C)(=O)=O)cc1	-131*
COc1ccc2c(c1)C(C)=CC(C)(C)N2S(=O)(=O)c1ccc(C)cc1	-63*
COc1ccc(NC(=O)c2cccn(CC=C(C)C)c2=O)cc1	-79*
COc1cc(C(=O)N/N=C/C2CC=CCC2)cc(OC)c1OC (configuration not stated)	108
CSc1nccc(N/N=C/c2ccccc2)n1	-158*
COc1ccc(-c2nnc(NC(=O)c3ccc(S(=O)(=O)N4CCc5ccccc5C4)cc3)o2)cc1	73
Cc1ccc(NC(=O)Nc2cccc([N+](=O)[O-])c2)cc1F	-87*
c1cc2c(cnc3cscc32)s1	-69*
O=[N+]([O-])c1ccc(-[n+]2ccc3ccccc3c2)c([N+](=O)[O-])c1	-105*
O=C(Nc1ccc(Br)cc1Cl)c1cnccn1	-70*
COc1cc(CNc2ccc(CNc3ncn[nH]3)cc2)ccc1OCc1ccccc1	-117*
Cc1nc2ccccc2n1-c1nc(-c2ccco2)cc(C(F)(F)F)n1	90
c1ccc(-c2ccc3sccc3n2)cc1	-173*
COc1ccc(-c2cc(C(=O)N3CCOCC3)no2)cc1	73
CC[n+]1c(/C=C/Nc2ccccc2)sc2ccccc21	-83*
CCc1ccc2c(c1)/C(=N/N(C)C(=S)NC)C(=O)N2	-71*
O=C(COc1ccccc1F)N/N=C1\CCCc2ccccc21	-162*
Cc1cc(C)n(-c2nc(NCC(C)O)c3c4c(sc3n2)CCCC4)n1 (configuration not stated)	-62*
O=C(Nc1ccc(Cl)cc1)Nc1ccccn1	-167*
COc1cccc(-c2csc(NC(=O)C3CC3)n2)c1	-161*
O=C(Nc1ncc(Cc2cccc(Cl)c2)s1)c1cccs1	-192*
COc1ccc(O)c(C(=O)CC(=O)c2ccc(F)cc2)c1	73
Cc1c(C(=O)O)cccc1-c1ccc(/C=N/Nc2ccc(Br)cc2)o1	-145*
COc1cc([N+](=O)[O-])ccc1NC(=O)Nc1ccc2c(c1)OCCO2	-72*
SMILES	aSyn 5UTR act
O=C(CN1C(=O)S/C(=C\C=C\c2ccccc2)C1=O)Nc1cccc(O)c1	-218*
NC(=O)CSc1nc2sc(-c3ccccc3)cc2c(=O)n1N	-64*
Cc1cc(-n2c(C)cc(C(=O)CCl)c2C)no1	119
CCc1ccc(-c2nc(CSCC(=O)N3CCN(c4ccccn4)CC3)c(C)o2)cc1	82
COc1ccc2c(c1)CC/C(=C\C=C\c1ccccc1OC)C2=O	-134*
CNS(=O)(=O)c1ccc(NC(=O)c2cc(-c3ccncc3)nc3ccc(Cl)cc23)cc1	-98*
O=C(c1cc(COc2c(F)cccc2F)on1)N1C[C@H]2CC[C@H]1C2	-114*
O=[N+]([O-])/C(C(Cl)=C(Cl)Cl)=C(/Sc1ccccc1)N1CCCCC1	-78*
Cc1ccc2nc(N(CCCN(C)C)C(=O)c3ccc(S(=O)(=O)N4CCc5ccccc5C4)cc3)sc2c1	88
C(#Cc1ccc2c(c1)COc1c3ccccc3nn1-2)c1ccccc1	-208*
Cc1ccc(OCn2c(=O)sc3ccccc32)cc1	-158*
c1ccc2c(c1)oc1c(Nc3ccc4c(c3)OCCO4)ncnc12	-142*
CCOc1ccc(NC(=O)Nc2cccc(C(=O)O)c2)cc1	108
CN(C(=O)Nc1ccc(Cl)cc1Cl)C1CCCC1	-118*
CC(C)c1ccc(Nc2nc(CC(=O)O)cs2)cc1	-77*
CN(C)/C=C/C(=O)c1ccc(Br)cc1	-70*
COCCCNc1oc(-c2ccccc2F)nc1C#N	-84*
CCn1cnc2cc(NCc3ccccc3Cl)ccc21	-87*
O=C(CCCN1C(=O)/C(=C/c2ccccc2Cl)SC1=S)NNC(=O)c1ccccc1Cl	100
CCc1ccc(Nc2nnc(SCC(=O)Nc3sccc3C(N)=O)s2)cc1	-86*
CCOC(=O)c1ccc2c(c1)nc(-c1ccccn1)n2CC	-134*
Cc1ccc(C(=O)NC2CCCCC2)cc1	-94*
C=CCOC(=O)c1sc(NC(=O)c2ccco2)nc1C	-167*
CCN=C1NN=C(c2c[nH]c3ccccc23)CS1	-68*
CC(/C=N/N1CCN(c2ccccc2)CC1)=C\c1ccco1	-101*
SMILES	aSyn 5UTR act
N/C(=N\OC(=O)c1cccc(Cl)c1)c1ccncc1	-87*
COc1ccccc1NC(=O)c1ccc(-c2ccccc2[N+](=O)[O-])o1	-125*
COc1cc(C(=O)OCC#N)ccc1OCc1c(C)noc1C	-66*
Cc1ccc(OCc2cc(C(=O)N3CCC(C(O)C(C)C)CC3)no2)cc1C (configuration not stated)	-80*
CSc1cccc(NC(=O)/C=C/c2ccc(Cl)cc2)c1	-160*
O=C(Nc1ccc(-c2noc(-c3cccs3)n2)cc1)c1cccnc1	-94*
C=CCNC(=O)c1c(Cl)cnn1-c1ccc(C)cc1	-95*
CCOC(=O)c1csc(-c2ccc3c(c2)CCO3)n1	-110*
C/C(=N/NC(=O)c1ccccc1)C1=C(O)CC(C)(C)CC1=O	-95*
Cc1ccc(C(=O)Nc2ccsc2C(=O)O)cc1	-141*
Cc1ccnc(Nc2nc(-c3c(C)nc4sccn34)cs2)c1	-103*
CCC(=O)Nc1ccc(/C=C(\C(C)=O)C(=O)c2ccccc2)cc1	-77*
